The list is not random: actives were taken first. Their share in the collection is about 21%.
DT40 TDP1 CPT: DT40-hTDP1 cell growth loss with CPT | chicken DT40 Tdp1-/-;hTDP1 cells + 20 nM CPT, ATP luminescence, 48 h | Potency, µM (series often up to 46.2 µM), usual class: inhibitors | hit rate 12% among 420,000; also: nearly all actives have a fitted effect of over 55% in size
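Chicken DT40 Tdp1-/- cells complemented with human TDP1, 400 cells/well, exposed to compounds plus 20 nM camptothecin for at least 48 h at 37 C; viability read as ATP content by CellTiter-Glo luminescence.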
DT40 TDP1 no CPT: qHTS for Inhibitors of human tyrosyl-DNA phosphodiesterase 1 (TDP1): qHTS in cells in absence of CPT. AID 686978, 2013. hit rate 15% among 420,000. Potency, µM (highest dose often 46.2 µM), most hits filed as inhibitors. DT40 Tdp1-/- hTDP1 cells, no CPT, ATP luminescence, 48 h; also: nearly all actives have a fitted effect of over 55% in size
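Chicken DT40 Tdp1-/- cells stably complemented with human TDP1 were seeded at 400 cells/well with DMSO in place of 20 nM camptothecin. After compound pinning, cells grew at least 48 hr at 37 °C; viability read by CellTiter-Glo luminescence.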
IL1B secr inh: inhibitors of inflammasome signaling (IL-1 beta secretion) | THP-1 LPS/ATP IL-1B secretion, AlphaLISA, 16 h; active compounds read low | activity change, % at 57.5 µM | hit rate 4.7% among 360,000 | AID 743279; in the data active = activity change below about -50%; inconclusive = mostly about -30% to -49%
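Secreted IL-1B measured by AlphaLISA bead assay after 16 h compound exposure of THP-1 cells; compounds (final up to 57.5 uM) added 1 h before LPS (250 ng/mL) and ATP (1.25 mM) stimulation; lower signal means less secretion.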
DRD3 antagonist: D3 dopamine receptor (human) antagonism. P35462. D3R cells, DiscoveRx beta-arrestin luminescence, antagonist mode; active compounds read low. max response, negative = inhibition, %. hit rate 2.5% among 360,000. AID 652054; in the data active = max response below about -50%; inconclusive = no clear call, values can overlap the other calls
Target sequence (P35462 whole entry, looked up): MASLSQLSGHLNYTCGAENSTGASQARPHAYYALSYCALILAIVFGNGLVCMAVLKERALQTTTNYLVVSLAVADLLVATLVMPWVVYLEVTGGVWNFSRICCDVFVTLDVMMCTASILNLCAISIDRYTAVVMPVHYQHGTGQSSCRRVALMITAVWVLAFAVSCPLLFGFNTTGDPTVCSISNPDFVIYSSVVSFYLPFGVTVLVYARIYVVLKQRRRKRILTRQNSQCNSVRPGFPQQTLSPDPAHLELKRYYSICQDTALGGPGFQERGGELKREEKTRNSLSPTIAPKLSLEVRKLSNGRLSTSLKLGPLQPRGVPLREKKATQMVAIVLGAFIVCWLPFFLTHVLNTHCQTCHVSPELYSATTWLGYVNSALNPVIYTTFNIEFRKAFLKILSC
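Cells plated overnight at 1500 cells/well, then exposed to library compounds with dopamine controls for 90 minutes at 37 degrees C. DiscoveRx reagent added for 30–60 minutes at room temperature; luminescence read, quantitative HTS format.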
DRD3 agonist: activates the human D3 dopamine receptor | P35462 | D3R DiscoveRx beta-arrestin cells, luminescence, 90 min | max activation, % | hit rate 0.58% among 410,000; in the data active = max activation above about 30%
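Agonist-mode cell screen: cells plated at 1500/well and incubated overnight at 37 °C, then exposed to library compounds for 90 min at 37 °C. Detection reagent was added for 30–60 min at room temperature, and luminescence was read.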
ClpP mod: qHTS Assay for Activators of ClpP | Potency, µM (titrated, usually from 57.5 µM) | AID 651965, 2013 | purified B. subtilis ClpP, FRET peptide cleavage, 20 min | hit rate 1.9% among 340,000 | ATP-dependent Clp protease proteolytic subunit (Bacillus subtilis (strain 168)), P80244; active = well fitted falling curve with a large enough effect; inconclusive = small, poorly fitted or top-dose-only effect; inactive = no such curve, though single readings can be large or run the other way; also: the source files actives as falling curves though it sought activators and does not explain the sign; nearly all actives have a fitted effect of over 65% in size
Target sequence (P80244 whole entry, looked up): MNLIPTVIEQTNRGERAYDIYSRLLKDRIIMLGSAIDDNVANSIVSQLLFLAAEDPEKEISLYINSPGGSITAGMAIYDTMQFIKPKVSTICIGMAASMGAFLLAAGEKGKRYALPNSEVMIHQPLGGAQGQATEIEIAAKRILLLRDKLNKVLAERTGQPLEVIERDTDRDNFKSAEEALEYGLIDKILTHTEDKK
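FRET quenching reversal measured ClpP activation: 10 microg/mL B. subtilis ClpP at pH 8 with the FRET-FV decapeptide, read at 430 nm after 320 nm excitation. The 20-min minus 0-min signal was scaled between DMSO/no-enzyme wells and ADEP (5.8 microM final).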
Numbers stand for hits. Unless noted, calls follow the shape of the dose curve; as a rule, active = well fitted inhibition curve with a large enough effect; inconclusive = small, poorly fitted or top-dose-only effect; inactive = flat fitted curve, though single readings scatter.

Results for COc1ccc(-c2cc(C(F)(F)F)nc(N)n2)cc1 ?
DT40 TDP1 CPT: inactive; DT40 TDP1 no CPT: inactive; IL1B secr inh: inactive; DRD3 antagonist: inactive; DRD3 agonist: inactive

What do the screens show for `Cc1ccc2nc(NC(=O)CSc3nccn3Cc3ccccc3)sc2c1`?
DT40 TDP1 CPT: 25.9µM; DT40 TDP1 no CPT: inconclusive; DRD3 agonist: inactive; ClpP mod: inactive

Results for FC(F)(F)c1cccc(N2CCN(C(=S)NC3CCCC3)CC2)c1 ?
DT40 TDP1 CPT: inconclusive; DT40 TDP1 no CPT: 16µM; IL1B secr inh: -57; DRD3 antagonist: inactive; DRD3 agonist: inactive; ClpP mod: inactive

How did Cc1ccc(NC(=O)CSc2nccn2Cc2ccc3c(c2)OCO3)c(C)c1 do in these assays?
DT40 TDP1 CPT: inactive; DT40 TDP1 no CPT: inactive; DRD3 agonist: inactive; ClpP mod: inactive

What do the screens show for `N#Cc1ccc2c(c1)nnn2-c1ccccc1`?
DT40 TDP1 CPT: inactive; DT40 TDP1 no CPT: inactive; DRD3 antagonist: inactive; DRD3 agonist: inactive

Results for [O-][n+]1ccc(CC(O)(C(F)(F)F)C(F)(F)F)cc1 ?
DT40 TDP1 CPT: inactive; DT40 TDP1 no CPT: inactive; IL1B secr inh: inactive; DRD3 antagonist: inactive; DRD3 agonist: inactive; ClpP mod: inactive

What do the screens show for `CCN1c2ccccc2-c2nc3ccccc3n2C1c1ccccn1` (configuration not stated)?
DT40 TDP1 CPT: inconclusive; DT40 TDP1 no CPT: 16µM; IL1B secr inh: inactive; DRD3 antagonist: inactive; DRD3 agonist: inactive; ClpP mod: inconclusive

How did N=C(CC(O)COc1ccccc1-c1ccccc1)N1CCCCC1 (configuration not stated) do in these assays?
DT40 TDP1 CPT: 5.2µM; DT40 TDP1 no CPT: 3.3µM

How did CCc1cc2c(cc3c(=O)n(CCCC(=O)NCc4ccccc4Cl)nc(CC)n32)s1 do in these assays?
DT40 TDP1 CPT: inconclusive; DT40 TDP1 no CPT: 23µM; DRD3 agonist: inactive; ClpP mod: inactive

How did CCCCCCCCS(=O)C1CCS(=O)(=O)C1 (configuration not stated) do in these assays?
DT40 TDP1 CPT: inactive; DT40 TDP1 no CPT: inconclusive; IL1B secr inh: inactive; DRD3 antagonist: inactive; DRD3 agonist: inactive; ClpP mod: inactive

What do the screens show for `O=c1[nH]c(CCl)nc2cc(-c3ccc(F)cc3)sc12`?
DT40 TDP1 CPT: 5.2µM; DT40 TDP1 no CPT: 4.1µM; IL1B secr inh: -102; DRD3 antagonist: inactive; DRD3 agonist: inactive; ClpP mod: inactive

How did CN(c1ccccc1)S(=O)(=O)c1cccc(NC(=O)c2ccc3ncsc3c2)c1 do in these assays?
DT40 TDP1 CPT: 10µM; DT40 TDP1 no CPT: inconclusive; IL1B secr inh: -69; DRD3 antagonist: inactive; DRD3 agonist: inactive

What do the screens show for `CCc1ncc(C(O)c2ccc(Cl)cc2)n1Cc1ccccc1` (configuration not stated)?
DT40 TDP1 CPT: 18.4µM; DT40 TDP1 no CPT: 11.6µM; IL1B secr inh: inactive; DRD3 antagonist: inactive; DRD3 agonist: inactive; ClpP mod: inconclusive

What do the screens show for `CC1CCCCN1C(=O)c1ccc2c(c1)N(Cc1ccc(Cl)cc1)C(=O)c1ccccc1S2=O` (configuration not stated)?
DT40 TDP1 CPT: inconclusive; DT40 TDP1 no CPT: inconclusive; DRD3 agonist: inactive; ClpP mod: inactive

How did CCC(=O)N1CCC1(C)C(=O)Nc1ccc2scnc2c1 (configuration not stated) do in these assays?
DT40 TDP1 CPT: inconclusive; DT40 TDP1 no CPT: inactive; IL1B secr inh: inactive; DRD3 antagonist: inactive; DRD3 agonist: inactive; ClpP mod: inactive

How did Cn1c(N)c(C(=O)CSc2nc3ccccc3[nH]2)c(=O)n(C)c1=O do in these assays?
DT40 TDP1 CPT: inactive; DT40 TDP1 no CPT: inactive; IL1B secr inh: inactive; DRD3 antagonist: inactive; DRD3 agonist: inactive; ClpP mod: inactive

What do the screens show for `CC(C)(C)OC(=O)N(Cc1ccccc1)Cc1ccccc1OCc1cccc(NC(=O)c2ccccc2)c1`?
DT40 TDP1 CPT: 16µM; DT40 TDP1 no CPT: 16µM; IL1B secr inh: inactive; DRD3 antagonist: inactive; DRD3 agonist: inactive; ClpP mod: inactive

Results for CCOC(=O)c1c(C)[nH]c(C)c1S(=O)(=O)N1CCC(C(=O)Nc2ccccn2)CC1 ?
DT40 TDP1 CPT: inactive; DT40 TDP1 no CPT: inactive; DRD3 agonist: inactive; ClpP mod: inactive

Results for CC(=O)N1CCc2cc(S(=O)(=O)NC(Cc3ccccc3)C(=O)NCc3ccccc3Cl)ccc21 (configuration not stated) ?
DT40 TDP1 CPT: inactive; DT40 TDP1 no CPT: inactive; DRD3 agonist: inactive; ClpP mod: inactive

What do the screens show for `Cc1ccc(/C=C2\SC(=S)N(NS(=O)(=O)c3ccc(C)cc3)C2=O)cc1`?
DT40 TDP1 CPT: inactive; DT40 TDP1 no CPT: inactive; IL1B secr inh: inactive; DRD3 antagonist: inactive; DRD3 agonist: inactive; ClpP mod: inactive

Results for Cc1noc(C)c1C(=O)N1CCC1(C)C(=O)NS(=O)(=O)c1cccc(Cl)c1 (configuration not stated) ?
DT40 TDP1 CPT: inactive; DT40 TDP1 no CPT: inactive; IL1B secr inh: inactive; DRD3 antagonist: inactive; DRD3 agonist: 30.4; ClpP mod: inactive

How did Cc1c(N)cccc1-n1cnnn1 do in these assays?
DT40 TDP1 CPT: inactive; DT40 TDP1 no CPT: inactive; IL1B secr inh: inactive; DRD3 antagonist: inactive; DRD3 agonist: inactive; ClpP mod: inactive

What do the screens show for `COc1nc(Cc2ccc(Cl)cc2)nc2ccccc12`?
DT40 TDP1 CPT: inactive; DT40 TDP1 no CPT: inconclusive; IL1B secr inh: inactive; DRD3 antagonist: inactive; DRD3 agonist: inactive

How did CC1(C)CC(=O)C(C=Nc2cccnc2/N=C/C2=C(O)CC(C)(C)CC2=O)=C(O)C1 do in these assays?
DT40 TDP1 CPT: 4.6µM; DT40 TDP1 no CPT: inconclusive; IL1B secr inh: inactive; DRD3 antagonist: -143; DRD3 agonist: inactive

Results for N#CCc1ccc(NC(=O)c2cc(S(=O)(=O)N3CCOCC3)ccc2Cl)cc1 ?
DT40 TDP1 CPT: 16µM; DT40 TDP1 no CPT: 18µM; IL1B secr inh: inactive; DRD3 antagonist: inconclusive; DRD3 agonist: inactive; ClpP mod: inactive

Results for Cc1nn(-c2ccc(F)cc2)c(Cl)c1C(=O)N(C)CC(=O)Nc1cccc(F)c1 ?
DT40 TDP1 CPT: inconclusive; DT40 TDP1 no CPT: 15µM; IL1B secr inh: -52; DRD3 antagonist: inactive; DRD3 agonist: inactive; ClpP mod: inactive

Results for COc1ccc(-c2nn(-c3cccc(F)c3)c3c2cnc2cc(OC)c(OC)cc23)cc1 ?
DT40 TDP1 CPT: inconclusive; DT40 TDP1 no CPT: inconclusive; DRD3 agonist: inactive; ClpP mod: inactive

Results for CCCCn1c2ccc(C)cc2c2nnc(SCCN3CCCCC3)nc21 ?
DT40 TDP1 CPT: inconclusive; DT40 TDP1 no CPT: 21µM; IL1B secr inh: -78; DRD3 antagonist: inactive; DRD3 agonist: inactive; ClpP mod: inactive
